Screening data deposited in PubChem BioAssay by several laboratories.
Insulin prom up: MIN6 insulin promoter up-regulation | MIN6 insulin promoter-GFP reporter, high-content imaging; hits give high values | z-score at 5 µM | AID 1625 | hit rate 0.3% among 190,000;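 active means z-score above 3 at 5 µM with at least 500 cells counted in the well; inconclusive means wells under 500 cells, flagged as cytotoxic or low count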
Autophagy mod: autophagy modulation, high-content screen; MEF GFP-LC3 puncta imaging; test concentration mostly 10 µM; calls only at 10 µM (by protocol); hit rate 0.98% among 190,000;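 active means percentage of spot-positive cells more than 3 SD above its plate mean, without a fluorescence outlier flag or 80% toxicity; inconclusive means no clear call, values can overlap the other calls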
Insulin prom inh: TRM-6 insulin promoter activity inhibition | TRM-6 cells (human fetal islet line), insulin promoter-eGFP reporter, imaging; reporter expression induced with tamoxifen | inhibition, % at 2 µM | hit rate 0.9% among 130,000 | AID 1273;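 active means inhibition above the mean plus 3 SD, with well images judged a real hit on visual review, cut at about 60% in these data, passing the limit was not always enough; inconclusive means inhibition over the cutoff but images rejected on review; inactive means inhibition not above the cutoff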
eIF4E 4G PPI: eIF4E/eIF4G interaction inhibition in translation initiation; P63073+Q04637; TR-FRET eIF4E-eIF4GI(517-606) binding, 2 h; inhibition, % at 21.7 µM; hit rate 0.37% among 220,000; AID 782;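 active means inhibition above about 30%, limit read from the data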
Target sequence (P63073 whole entry, looked up): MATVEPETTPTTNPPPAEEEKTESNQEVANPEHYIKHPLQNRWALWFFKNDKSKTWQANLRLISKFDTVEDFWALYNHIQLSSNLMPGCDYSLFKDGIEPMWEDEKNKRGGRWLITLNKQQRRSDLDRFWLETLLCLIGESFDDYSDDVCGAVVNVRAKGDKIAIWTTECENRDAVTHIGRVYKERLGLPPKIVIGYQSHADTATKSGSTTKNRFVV
Target sequence (Q04637 whole entry, looked up): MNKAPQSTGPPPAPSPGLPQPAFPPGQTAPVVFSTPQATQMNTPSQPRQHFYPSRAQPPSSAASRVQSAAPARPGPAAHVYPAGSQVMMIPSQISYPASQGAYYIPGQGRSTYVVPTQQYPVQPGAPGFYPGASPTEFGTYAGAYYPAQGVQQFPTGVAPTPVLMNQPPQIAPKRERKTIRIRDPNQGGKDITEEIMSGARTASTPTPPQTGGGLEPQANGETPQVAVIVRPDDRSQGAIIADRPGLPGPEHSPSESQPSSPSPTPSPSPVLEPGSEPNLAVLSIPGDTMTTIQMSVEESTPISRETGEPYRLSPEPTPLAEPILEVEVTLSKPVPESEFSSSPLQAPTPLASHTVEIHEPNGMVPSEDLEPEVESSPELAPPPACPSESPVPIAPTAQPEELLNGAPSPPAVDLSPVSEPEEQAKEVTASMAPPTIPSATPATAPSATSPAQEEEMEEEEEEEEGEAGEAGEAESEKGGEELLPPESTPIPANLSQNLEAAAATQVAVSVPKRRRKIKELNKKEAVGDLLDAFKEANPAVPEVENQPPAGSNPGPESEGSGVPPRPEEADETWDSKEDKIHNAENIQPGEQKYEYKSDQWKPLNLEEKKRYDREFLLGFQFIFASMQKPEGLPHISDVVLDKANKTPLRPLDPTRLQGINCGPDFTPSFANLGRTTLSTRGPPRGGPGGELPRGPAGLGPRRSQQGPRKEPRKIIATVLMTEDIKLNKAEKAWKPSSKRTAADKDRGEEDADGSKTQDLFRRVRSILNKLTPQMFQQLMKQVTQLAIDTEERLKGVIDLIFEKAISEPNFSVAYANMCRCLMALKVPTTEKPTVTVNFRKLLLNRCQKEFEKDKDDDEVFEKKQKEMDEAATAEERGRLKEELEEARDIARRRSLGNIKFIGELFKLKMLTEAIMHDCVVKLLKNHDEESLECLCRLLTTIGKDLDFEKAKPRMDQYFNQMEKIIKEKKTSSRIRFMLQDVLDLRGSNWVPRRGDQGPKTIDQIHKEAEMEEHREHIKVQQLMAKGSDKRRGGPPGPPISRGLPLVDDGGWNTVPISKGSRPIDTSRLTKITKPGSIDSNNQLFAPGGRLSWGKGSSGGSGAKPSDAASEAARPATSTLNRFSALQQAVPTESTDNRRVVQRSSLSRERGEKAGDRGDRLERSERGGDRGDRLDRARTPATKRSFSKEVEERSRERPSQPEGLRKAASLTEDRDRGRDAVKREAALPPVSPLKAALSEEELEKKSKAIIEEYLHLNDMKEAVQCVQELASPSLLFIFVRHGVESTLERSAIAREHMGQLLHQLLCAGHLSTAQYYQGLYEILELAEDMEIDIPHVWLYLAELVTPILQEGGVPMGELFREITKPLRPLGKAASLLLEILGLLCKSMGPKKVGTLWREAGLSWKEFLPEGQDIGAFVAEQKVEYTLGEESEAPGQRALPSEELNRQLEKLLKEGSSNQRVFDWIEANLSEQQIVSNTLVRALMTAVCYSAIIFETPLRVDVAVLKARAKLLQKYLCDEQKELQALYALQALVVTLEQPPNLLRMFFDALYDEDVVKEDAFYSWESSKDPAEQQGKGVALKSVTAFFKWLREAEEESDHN
PERK inh: human PERK inhibition, primary cell-based screen; inhibition, % at 5.6 µM; AID 1416; CHO PERK-DD fusion, SEAP luminescence translation reporter; Q9NZJ5; hit rate 0.17% among 220,000;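 active means inhibition above the mean inhibition of all tested compounds plus 3 SD, set separately per screening campaign, cut at about 2.9% in these data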;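 further: PERK kinase domain activated by AP20187 dimerizer at 100 nM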
Large screens that a line does not name were inactive; [ ] = another dose, or the depositor's remark. Compounds with a hit are over-represented: about 2% of the library has one in this group of screens.

CCn1c([N+](=O)[O-])nc2c1c(=O)[nH]c(=O)n2C	none (no result: Insulin prom inh)
CCC(CC)C(=O)Oc1c(Sc2ccccc2[N+](=O)[O-])c(C)nn1C(C)(C)C	none (no result: Insulin prom inh)
Cc1nn(Cc2ccc([N+](=O)[O-])cc2)c(=O)n1-c1ccccc1Cl	Autophagy mod active (no result: Insulin prom inh)
COC(=O)CS(=O)(=O)c1nnc([C@H](Cc2ccccc2)NC(=O)OC(C)(C)C)o1	Insulin prom inh 70
C/C(CC(=O)NC1CCCC1)=N\NC(=O)c1ccc([N+](=O)[O-])c(Cl)c1	none
CCOc1cc(/C=N\NC(=O)Cc2ccccc2)ccc1OCC(=O)Nc1ccc(C)c(C)c1	none
COC(=O)c1ccc(CSc2nc3ccccc3s2)o1	none
O=C(CCc1nc2ccccc2c(=O)[nH]1)NCc1ccco1	Autophagy mod active (no result: Insulin prom inh)
CCN(CC)c1ccc2cc(-c3nc4ccccc4[nH]3)c(=O)oc2c1	Autophagy mod active (no result: Insulin prom up, Insulin prom inh)
Cc1cc2ccccc2nc1SCC(=O)N1c2ccccc2CC1C (centres undefined)	Insulin prom inh 100.0
CCc1c(C)nc(SCc2ccccn2)[nH]c1=O	none
Cc1cccc(NC(=S)N=Nc2c(O)n(CN3CCOCC3)c3ccccc23)c1C	Insulin prom inh 78
CCOC(=O)c1[nH]c(C)c(C(=O)O)c1C	PERK inh 3.3
Cc1cccc(NC(=O)c2ccccc2NC(=O)CCC(=O)O)c1	Insulin prom inh 78.6
c1ccc(CC2CCN(C3=Nc4cccc5cccc3c45)CC2)cc1	Autophagy mod active (no result: Insulin prom up)
COc1cc(NC(=O)COC(=O)CNC(=O)c2cc(C)cc(C)c2)c(C)cc1[N+](=O)[O-]	none
COc1ccc(/C=C/C(=O)OCC(=O)NCC2CCCO2)cc1 (centres undefined)	none
CSCCC(NS(=O)(=O)c1ccc(Br)cc1)C(=O)OCC(=O)NC1CC1 (centres undefined)	Insulin prom inh 83.3
Cc1ccc(C(=O)N2CCN3C(=O)c4ccccc4C23c2ccc(Cl)cc2)cc1 (centres undefined)	Autophagy mod active
O=[N+]([O-])c1ccccc1NCCOc1ccccc1	none
Cc1nc(N(C)C)c2sc(=S)n(Cc3ccccc3)c2n1	none (no result: Insulin prom inh)
COC(=O)c1ccccc1NC(=O)CC#N	none
CCOC(=O)/C=c1\s/c(=C\c2sccc2C)c(=O)n1CC(=O)NCc1ccc(C)cc1	Autophagy mod active (no result: Insulin prom inh)
O=C(CSc1nnc(-c2ccncc2)o1)N1CCCC1	none (no result: Insulin prom inh)
CN(C)Cc1nnnn1-c1ccccc1	none (no result: Autophagy mod, Insulin prom inh)
O=C(C1COc2ccccc2O1)N1CCOCC1 (centres undefined)	none
COC(=O)C1=C(C)N2C(=O)CSC2=NC1c1ccc2c(c1)OCO2 (centres undefined)	none (no result: Autophagy mod, Insulin prom inh, eIF4E 4G PPI, PERK inh)
COc1cccc(OC)c1C(=O)Nc1cc(C)nn1-c1nc2ccccc2[nH]1	Insulin prom inh 68.4
c1ccc(-c2cc(-c3ccccc3)n3ncnc3n2)cc1	Insulin prom inh 69
Cc1cccc(OCc2nc(-c3ccccn3)n[nH]2)c1	none
Cc1onc(-c2ccccc2Cl)c1C(=O)Nc1sc2c(c1C(N)=O)CCC(C)C2 (centres undefined)	none (no result: Insulin prom up)
O=C(COC(=O)C1CCCCC1C(=O)N1CCc2ccccc21)NCc1ccco1 (centres undefined)	none (no result: Insulin prom inh)
CCn1ncc(CN2CCCC(C(=O)c3cccc(OC(C)C)c3)C2)c1C (centres undefined)	none (no result: Insulin prom inh)
CC1(C)OC(=O)C(=CNn2cnc3ccccc3c2=O)C(=O)O1	Insulin prom inh 82
CCOC(=O)COn1c(=O)c[n+]([O-])c2ccccc21	Insulin prom inh 100.0
COc1cc(/C=C(/C#N)c2nc(-c3cc4ccccc4oc3=O)cs2)cc([N+](=O)[O-])c1O	eIF4E 4G PPI 62 (no result: Autophagy mod, Insulin prom inh)
Cc1cc(C)c(NC(=O)COC(=O)c2cccc3c2C(=O)c2ccccc2C3=O)c(C)c1	none
COc1ccc(C2C(C(=O)O)c3ccccc3C(=O)N2Cc2ccco2)cc1 (centres undefined)	none (no result: Autophagy mod, Insulin prom inh)
O=C(COc1ccc(/C=N/NC(=O)c2ccccc2O)cc1)Nc1ccccc1	none (no result: Insulin prom inh)
O=C(Oc1ccccc1Cl)c1ccc(-n2cncn2)nc1	none
CCC(CC)C(=O)OCC(=O)Nc1cc(OC)c([N+](=O)[O-])cc1C	Insulin prom inh 64 (no result: Insulin prom up)
COc1ccc(CN2CSC(=S)N(Cc3ccc(OC)cc3)C2)cc1	none (no result: Autophagy mod, Insulin prom inh)
O=c1cc(C(Cl)(Cl)Cl)oc2c1ccc1ccccc12	Autophagy mod active
O=C(c1cccc([N+](=O)[O-])c1)N1CCCN(C(=O)c2cccc([N+](=O)[O-])c2)CC1	none
CCOC(=O)c1oc2nc3c(cc2c1N)COC(C)(C)C3	Autophagy mod active (no result: Insulin prom up, Insulin prom inh)
CCOC(=O)c1cc(-c2ccc(OC)cc2)nc2c1c(C)nn2CCC#N	none
CC1CN(CC(=O)Nc2ccccc2Sc2ccccc2)CC(C)O1 (centres undefined)	none
CCc1ccc(/C=C2/Sc3ccccc3N(CC(=O)NCCCOC)C2=O)cc1	none (no result: Insulin prom inh)
O=C(Nc1nnc(-c2ccccc2)o1)Nc1ccc(F)cc1F	none
Cc1cccc(Nc2nc(N)nc(CN3CCC(C)CC3)n2)c1C	Insulin prom inh 100
CC(C)(C)NC(=O)c1cccc(NC(=O)c2ccc(NC(=O)c3ccco3)cc2)c1	Insulin prom inh 100
CCN(CC)C(=O)c1ccc2nc(-c3ccccc3)c(-c3ccccc3)nc2c1	Insulin prom inh 66.7
CCCC(=O)Nc1cccc(-c2nc3ccccc3c(=O)o2)c1	none (no result: Insulin prom inh)
Cc1oc(-c2ccccc2)nc1C(=O)O	none (no result: Insulin prom inh)
Cc1cccc(NC(=O)Nc2ccc(C#N)cc2)n1	Insulin prom up 3.41
O=C(NCCN1CCOCC1)c1ccc2c(c1)N(Cc1cccc(F)c1)C(=O)c1ccccc1S2	none
CCOc1ccc(C(CC(=O)O)NS(=O)(=O)c2ccc(C)cc2)cc1OC (centres undefined)	none
Cc1cccc(-n2cnc(C(=O)NC3CCCCCC3)c2)n1	eIF4E 4G PPI 30.3 (no result: Insulin prom up)
COc1ccc(S(=O)(=O)N2CCC(C(=O)NCC3CCCO3)CC2)cc1 (centres undefined)	none
O=C(Cn1c(-c2cncs2)nc2ccccc21)NCCc1ccccc1	none (no result: Insulin prom inh)
CCOC(=O)c1cnc2ccc(C(=O)OC)cc2c1Nc1ccc2c(c1)OCCO2	Autophagy mod active (no result: Insulin prom up)
Cc1cc(Nc2ccccc2)c2c([N+](=O)[O-])ccc(C)c2n1	none
c1ccc(-c2cn3nc(-c4ccccc4)cnc3n2)cc1	Autophagy mod active (no result: Insulin prom inh)
Cc1ccc(-c2ccc(CCC(=O)O)n2NC(=O)c2ccc([N+](=O)[O-])cc2)cc1	none (no result: Insulin prom inh)
Cc1ccccc1OCc1n[nH]c(=S)n1Cc1ccccc1	Autophagy mod active
C[N+](C)(C)CCOP(=O)(O)OP(=O)([O-])OC[C@H]1O[C@@H](n2ccc(N)nc2=O)[C@H](O)[C@@H]1O	none (no result: Insulin prom up)
N#CCc1c(C#N)c(N)nc(N2CCCC(CO)C2)c1C#N (centres undefined)	Autophagy mod active (no result: Insulin prom inh)
COC(=O)[C@H]1[C@H]2C[C@@H]3c4[nH]c5cc(OC)ccc5c4CCN3C[C@H]2C[C@@H](OC(=O)c2ccc(N)cc2)[C@@H]1OC	none (no result: Autophagy mod, Insulin prom inh)
CCC(=O)NC(=S)Nc1cccc(NC(=O)c2ccccc2)c1	Autophagy mod active (no result: Insulin prom inh)
Cc1sc2c(c1C)c(=O)n(-c1ccc(Cl)cc1)c(=O)n2Cc1cc(=O)n2ccccc2n1	none
Nc1ccc(O)c2c1C(=O)c1ccccc1C2=O	eIF4E 4G PPI 31[fluorescence artefact?] (no result: Insulin prom up)
